A number with no mark means an inactive call. Unless noted, calls follow the shape of the dose curve; as a rule, active = well fitted activation curve with a large enough effect in the main read-out, with a control signal flat (not every such curve was filed as active); inconclusive = small, poorly fitted or top-dose-only effect, or effect the other way, or a change in a side signal; inactive = flat fitted curve, though single readings scatter. Records with an inconclusive call do not appear.

Sequence of 3',5'-cyclic-AMP phosphodiesterase 4B (Homo sapiens) (Q07343 whole entry, looked up): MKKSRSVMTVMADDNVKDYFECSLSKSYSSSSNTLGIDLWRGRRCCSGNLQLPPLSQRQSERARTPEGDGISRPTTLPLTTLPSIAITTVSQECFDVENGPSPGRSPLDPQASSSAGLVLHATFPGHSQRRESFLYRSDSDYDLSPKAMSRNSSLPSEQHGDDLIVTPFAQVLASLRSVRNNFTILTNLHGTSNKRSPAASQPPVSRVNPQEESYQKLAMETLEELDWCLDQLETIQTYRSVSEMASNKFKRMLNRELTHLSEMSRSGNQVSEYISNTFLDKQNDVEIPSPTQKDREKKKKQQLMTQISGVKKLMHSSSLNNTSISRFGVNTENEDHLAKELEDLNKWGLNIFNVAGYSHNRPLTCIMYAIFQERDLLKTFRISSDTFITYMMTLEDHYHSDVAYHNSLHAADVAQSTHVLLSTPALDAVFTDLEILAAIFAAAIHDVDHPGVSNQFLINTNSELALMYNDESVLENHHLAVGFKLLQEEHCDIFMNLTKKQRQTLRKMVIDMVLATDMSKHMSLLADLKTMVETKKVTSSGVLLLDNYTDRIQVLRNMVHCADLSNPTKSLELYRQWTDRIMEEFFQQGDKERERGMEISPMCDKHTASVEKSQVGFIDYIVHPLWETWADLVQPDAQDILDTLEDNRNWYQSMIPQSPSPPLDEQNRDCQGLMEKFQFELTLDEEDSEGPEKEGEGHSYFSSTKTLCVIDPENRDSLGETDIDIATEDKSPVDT

The target of one experiment is Glucocorticoid receptor (Homo sapiens) (UniProt P04150). The experiment in a line: GR-EFC Redistribution (AID 451; calls by dose curve; also: potency is read from the fitted curve at half-maximal effect). The conditions noted are these: CHO-K1 GR-EFC translocation, beta-gal luminescence, 2 h. The method in brief: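 Translocation of GR-ED fusion to nuclear EA restores b-gal, read by luminescence after 1 h room-temperature detection. Engineered CHO-K1 biosensor cells, 1,000/well, exposed 2 h at 37 C to titrations up to 46 uM final.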
Sequence of Glucocorticoid receptor (Homo sapiens) (P04150 whole entry, looked up, the tested form may be a part): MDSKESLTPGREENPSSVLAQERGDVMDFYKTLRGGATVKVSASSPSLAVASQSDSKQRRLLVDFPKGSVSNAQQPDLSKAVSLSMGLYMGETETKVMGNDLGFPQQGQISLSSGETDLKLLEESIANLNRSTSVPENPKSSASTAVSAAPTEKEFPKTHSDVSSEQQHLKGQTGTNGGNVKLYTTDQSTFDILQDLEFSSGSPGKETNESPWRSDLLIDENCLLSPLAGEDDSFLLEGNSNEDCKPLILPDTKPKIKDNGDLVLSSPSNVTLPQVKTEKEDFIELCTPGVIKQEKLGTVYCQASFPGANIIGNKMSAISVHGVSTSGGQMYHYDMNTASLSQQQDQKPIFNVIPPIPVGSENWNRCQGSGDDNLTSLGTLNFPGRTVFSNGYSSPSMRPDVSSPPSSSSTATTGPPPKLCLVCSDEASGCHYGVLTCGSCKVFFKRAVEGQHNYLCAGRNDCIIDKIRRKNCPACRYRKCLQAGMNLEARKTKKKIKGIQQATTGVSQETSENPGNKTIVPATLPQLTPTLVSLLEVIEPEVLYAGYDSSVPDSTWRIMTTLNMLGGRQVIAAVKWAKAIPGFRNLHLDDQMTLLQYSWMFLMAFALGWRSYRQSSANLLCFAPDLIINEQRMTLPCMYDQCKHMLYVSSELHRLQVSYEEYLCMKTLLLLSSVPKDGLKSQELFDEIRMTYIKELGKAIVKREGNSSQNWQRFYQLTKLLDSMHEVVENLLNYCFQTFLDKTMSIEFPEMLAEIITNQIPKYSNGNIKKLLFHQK
Consider `CN(C)CCCO[C@H]1[C@H]([C@H](O)CO)O[C@H]2OC(C)(C)O[C@@H]21`, for which the Potency is over 46 µM.
Still for that read-out and setting: as for `CCCCCCCCCCCCCCCCCC(=O)NC[C@@H](COP(=O)([O-])OCC[N+](C)(C)C)OCC`, the figure is over 46 µM; as for `CC[C@H](C)[C@@H]1O[C@]2(CC[C@@H]1C)C[C@H]1C[C@H](CC=C(C)[C@@H](O[C@@H]3C[C@H](OC)[C@H](O[C@@H]4C[C@H](OC)[C@H](O)[C@H](C)O4)[C@H](C)O3)[C@@H](C)C=CC=C3CO[C@@H]4[C@@H](O)C(C)=C[C@@H](C(=O)O1)[C@]34O)O2`, over 20.6 µM.

Another experiment deals with 3',5'-cyclic-AMP phosphodiesterase 4B (Homo sapiens) (UniProt Q07343). The experiment is described as follows: qHTS Assay for Inhibitors of PDE-IV (AID 607). Also: % of control where 0% means no effect. Particulars: HEK293 ACTOne CNG channel cells, membrane potential fluorescence; series mostly up to 22.9 µM; activation (PDE inhibition): at the top concentration. An outline of the steps:
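ACTOne HEK293 cells carry a modified cAMP-gated CNG channel and express endogenous PDE4; plated 1000 cells/well, compounds up to 22.9 uM final. Membrane-potential dye fluorescence (ex 535/em 590) was read; parental cells received 10 uM forskolin + 100 uM RO 20-1724.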
In the case of `CN(C)CCCO[C@H]1[C@H]([C@H](O)CO)O[C@H]2OC(C)(C)O[C@@H]21`, the “activation (PDE inhibition)” value was 3.19%.
Same read-out and setting: as for `CCCCCCCCCCCCCCCCCC(=O)NC[C@@H](COP(=O)([O-])OCC[N+](C)(C)C)OCC`, the figure is 13.6%; as for `CC[C@H](C)[C@@H]1O[C@]2(CC[C@@H]1C)C[C@H]1C[C@H](CC=C(C)[C@@H](O[C@@H]3C[C@H](OC)[C@H](O[C@@H]4C[C@H](OC)[C@H](O)[C@H](C)O4)[C@H](C)O3)[C@@H](C)C=CC=C3CO[C@@H]4[C@@H](O)C(C)=C[C@@H](C(=O)O1)[C@]34O)O2`, -6.45%.
